Measured values published in the supplement of paper PMC6555819.

Assays:
Assay in all cases: PBM binding z-score (relative to random genomic background probes); higher = stronger binding; sequences stand for … in GC…GCGATTGACAGCGTAGAATGAAGG
[1] = tested on: RARb homodimer (NR concentration 270 nM)
Outline: (§1)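 For binding z-scores, the reference was random background probes on custom Agilent 4×180K protein-binding microarrays. These arrays were incubated 1 h with ligand-free nuclear receptor dimers in PBS pH 7.4, 2% milk, 0.02% Triton X-100, 1 mM DTT, 0.2 mg/mL BSA and 0.4 mg/ml salmon testes DNA. Fluorescence was scanned after antibody detection of each partner (one per run) and regression-normalized.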

[2] = tested on: RARg:RXRa (NR concentration 270 nM, RXRa partner concentration 90 nM)
Outline: as §1

[3] = tested on: RARg homodimer (NR concentration 270 nM)
Outline: as §1

[4] = tested on: RXRa DBDmut IVT, anti-RXR (DBD mutation: RXRa K156A/R161A, NR concentration 90 nM)
Outline: as §1

[5] = tested on: RXRa homodimer (NR concentration 180 nM)
Outline: as §1

[6] = tested on: THRa:RXRa (NR concentration 90 nM, RXRa partner concentration 90 nM)
Outline: as §1

[7] = tested on: THRa homodimer (NR concentration 90 nM)
Outline: as §1

[8] = tested on: VDR homodimer (NR concentration 270 nM)
Outline: as §1

Sequence | PBM binding z-score [1] | PBM binding z-score [2] | PBM binding z-score [3] | PBM binding z-score [4] | PBM binding z-score [5] | PBM binding z-score [6] | PBM binding z-score [7] | PBM binding z-score [8]
GCTCGGAGGACAAGGTCAGAGCCTTGTCCGTAGA | 2.82 | 3.32 | 3.39 | 0.219 | 2.81 | 2.78 | 1.01 | 0.502
GCTGACGGGTCAAAGGTTATAGCATGAATAGAAT | 3.04 | 6.46 | 4.08 | 1.66 | 9.14 | 3.85 | -0.263 | 0.919
CATACAGGGTCAGCTAGGCCCGAGTAGGGACGGC | 3.14 | 4.41 | 4.89 | 1.18 | 4.55 | 3.14 | 0.566 | 0.91
ACTAGTTGGTCAGCTGAGCTCACACACAATTCGG | 0.0845 | -0.0715 | 0.577 | 0.194 | -0.234 | 0.0887 | -0.346 | -0.289
CCTCGGAGGACAAAAGGAGGTCAGAGCTGCCAGA | 3.07 | 3.24 | 2.75 | 0.256 | 1.82 | 2.5 | 0.878 | 1.23
ACTATTAGTTGACTTAGTGCAACCGATACGACGC | 0.207 | 0.552 | 0.65 | 0.565 | 0.369 | 0.0819 | -0.158 | 0.241
CGAACTAGGTCAGCACAGGACAGTGAAGGATGAT | 2.69 | 3.27 | 4.34 | 0.563 | 1.68 | 3.81 | 0.48 | -0.111
